Calls of active or inactive are those of the source. Unless noted, the rule behind the calls is not given here.

The nature of experiment [1]: anti-His antibody binders, primary screen, artefact control for SMM control protein annotation, biochemical, small-molecule microarray, 635 nm fluorescence (AID 1128).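 Note: score merges feature fluorescence with signal-to-noise for each printed compound spot.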 The note with it: anti-His Alexa647 antibody binding, higher = more signal.
The subject of experiment [2] is Human papillomavirus type 1a E7 protein (residues 1-88). As to the kind of experiment: HPV1a E7 small-molecule binders, primary screen, biochemical, small-molecule microarray, residues 1-88, 635 nm (AID 1129). The note with it: small-molecule microarray binding, fluorescence 635 nm; higher = more signal.
The target in experiment [3] is Focal adhesion kinase 1 (Homo sapiens) (UniProt Q05397). As to the kind of experiment: small-molecule microarray binders of FAK, primary screen, biochemical, 635/667 nm fluorescence, BSA, DTT (AID 1130).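 Note: composite of spot emission at 667 nm and signal to noise over triplicate slides.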 The note with it: PTK2 binding, 635 nm fluorescence, higher = more signal.
Chain of Focal adhesion kinase 1 (Homo sapiens) (Q05397 whole entry, looked up): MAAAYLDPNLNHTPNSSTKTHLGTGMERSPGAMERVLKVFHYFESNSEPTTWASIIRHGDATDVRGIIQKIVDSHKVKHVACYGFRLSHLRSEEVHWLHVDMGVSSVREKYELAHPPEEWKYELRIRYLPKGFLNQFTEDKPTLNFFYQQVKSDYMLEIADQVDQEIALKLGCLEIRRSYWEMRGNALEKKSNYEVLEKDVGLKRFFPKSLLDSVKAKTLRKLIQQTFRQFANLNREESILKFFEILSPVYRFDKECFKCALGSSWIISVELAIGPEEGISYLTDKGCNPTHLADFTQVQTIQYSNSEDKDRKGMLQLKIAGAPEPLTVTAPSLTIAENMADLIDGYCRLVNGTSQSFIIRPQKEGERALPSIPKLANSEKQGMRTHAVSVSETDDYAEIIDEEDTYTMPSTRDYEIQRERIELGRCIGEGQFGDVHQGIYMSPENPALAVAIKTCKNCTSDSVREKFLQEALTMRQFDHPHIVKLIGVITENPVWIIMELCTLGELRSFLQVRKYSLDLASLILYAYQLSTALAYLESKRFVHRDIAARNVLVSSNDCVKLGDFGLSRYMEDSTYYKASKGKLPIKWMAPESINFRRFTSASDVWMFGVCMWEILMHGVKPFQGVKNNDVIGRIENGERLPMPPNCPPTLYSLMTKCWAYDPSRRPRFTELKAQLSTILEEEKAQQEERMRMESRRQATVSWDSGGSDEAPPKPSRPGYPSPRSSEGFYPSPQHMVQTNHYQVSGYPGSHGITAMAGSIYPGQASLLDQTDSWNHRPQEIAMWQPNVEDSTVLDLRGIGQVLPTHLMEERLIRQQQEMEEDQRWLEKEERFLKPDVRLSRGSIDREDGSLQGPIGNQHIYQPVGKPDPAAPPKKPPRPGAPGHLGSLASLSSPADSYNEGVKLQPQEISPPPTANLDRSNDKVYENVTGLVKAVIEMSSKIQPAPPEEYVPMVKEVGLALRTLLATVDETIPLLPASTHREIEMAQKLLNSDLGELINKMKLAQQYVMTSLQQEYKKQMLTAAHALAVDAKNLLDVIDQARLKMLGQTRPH
Experiment [4] relates to Fibrinogen (Alexa647-labelled). Nature of the experiment: fibrinogen binders on compound microarrays, profiling panel, artefact control for SMM control-protein annotation, biochemical, small-molecule microarray, 635/667 nm fluorescence (AID 1131).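 Note: z-score merges 667 nm fluorescence with per-spot signal-to-noise over triplicate slides.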 The note with it: fibrinogen-A647 binding fluorescence, higher = more signal.
The target in experiment [5] is Follistatin (Homo sapiens) (UniProt P19883). Nature of the experiment: follistatin binders on small-molecule microarrays, primary screen, biochemical, small-molecule microarray, 635/667 nm fluorescence (AID 1132). The note with it: FST binding, 635 nm fluorescence, higher = more signal.
Chain of Follistatin (Homo sapiens) (P19883 whole entry, looked up): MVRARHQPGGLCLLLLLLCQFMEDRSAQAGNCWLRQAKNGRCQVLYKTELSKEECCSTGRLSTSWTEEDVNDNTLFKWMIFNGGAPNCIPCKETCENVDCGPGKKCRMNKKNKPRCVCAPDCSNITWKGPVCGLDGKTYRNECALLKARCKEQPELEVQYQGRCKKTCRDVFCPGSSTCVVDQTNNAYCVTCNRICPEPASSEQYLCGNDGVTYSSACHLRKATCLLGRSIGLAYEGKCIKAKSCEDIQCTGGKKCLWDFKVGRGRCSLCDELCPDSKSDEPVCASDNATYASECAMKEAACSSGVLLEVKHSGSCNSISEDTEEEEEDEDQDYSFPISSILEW
In experiment [6] the target is Fibroblast growth factor 2 (Homo sapiens) (UniProt P09038). Nature of the experiment: FGF2 binders on small-molecule microarrays, primary screen, biochemical, small-molecule microarray, 635/667 nm fluorescence (AID 1133). The note with it: small-molecule microarray binding, FGF2, fluorescence 635/667; higher = more signal.
Chain of Fibroblast growth factor 2 (Homo sapiens) (P09038 whole entry, looked up): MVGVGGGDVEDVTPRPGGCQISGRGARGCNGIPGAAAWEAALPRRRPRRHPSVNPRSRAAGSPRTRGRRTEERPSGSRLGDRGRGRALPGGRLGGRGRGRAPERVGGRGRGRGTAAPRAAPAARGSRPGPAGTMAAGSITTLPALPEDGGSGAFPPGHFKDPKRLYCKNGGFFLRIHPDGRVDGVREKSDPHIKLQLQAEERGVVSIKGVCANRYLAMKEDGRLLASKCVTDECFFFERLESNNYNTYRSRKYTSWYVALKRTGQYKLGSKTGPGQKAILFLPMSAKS
The nature of experiment [7]: mitochondrial membrane potential change in A549 cells, profiling panel, cell-based, JC-1 fluorescence, basal, 24 h, 100 nL (AID 1138).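 Note: A549 lung adenocarcinoma cells under basal conditions with no added stimulus; test concentration not given here.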 The note with it: higher = more signal.
The test system of the next experiment is Lefty1. As to the kind of experiment: Lefty1 binders on small-molecule microarrays, primary screen, biochemical, small-molecule microarray, 635/667 nm fluorescence (AID 1139). The note with it: small-molecule microarray binding, fluorescence 635/667; higher = more signal.
Experiment [8] has as its system wheat germ agglutinin (Triticum aestivum), Alexa647-labelled. Nature of the experiment: wheat germ agglutinin binders on compound microarrays, profiling panel, artefact control for SMM control-protein annotation, biochemical, small-molecule microarray, 635/667 nm fluorescence (AID 1140).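 Note: score merges 667 nm feature emission with signal to noise over triplicate slides.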 The note with it: WGA-A647 binding, 635 nm fluorescence, higher = more signal.
Experiment [9] addresses Luciferin 4-monooxygenase (Photinus pyralis) (UniProt P08659). As to the kind of experiment: firefly luciferase enzyme inhibitors, primary screen, biochemical, luminescence, purified enzyme, 2006 set (AID 1141).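 Note: cell-free assay with purified firefly luciferase at 100 ng per well in PBS; test concentration not given here.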 The note with it: SteadyGlo luminescence, 30 min, higher = more signal, called active from +8 up or from −8 down.
Experiment [10] deals with Wnt5a (protein binding on small-molecule microarray). Nature of the experiment: Wnt5a binders on small-molecule microarray, primary screen, biophysical, 635/667 nm fluorescence (AID 1142).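 Note: fluorescence read at 667 nm with signal to noise per printed feature.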 The note with it: 635 nm fluorescence, higher = more signal.
A short description of experiment [11]: cell viability in Huh7 cells, primary screen, cytotoxicity control for HCV replication inhibitor project, CellTiter-Glo luminescence, basal, 48 h (AID 1143).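 Note: Huh7 hepatoma cells carrying a hepatitis C replication reporter with no stimulus; test concentration not given here.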 The note with it: Huh7 HCV replicon, higher = more signal, called active from +8 up or from −8 down. (ATP-based viability assays read luminescence as a measure of living cells.)
Experiment [12] is described as follows: P. aeruginosa biofilm formation inhibitors, primary screen, PAO1 strain, BacTiter-Glo luminescence, LB-PBS (AID 1144). The note with it: 12 h, higher = more signal.
Experiment [13] can be described thus: CREB reporter modulators without forskolin, primary screen, cell-based, PC12, CRE-LacZ reporter, unstimulated (AID 1145). The note with it: no forskolin, luminescence, 4.5 h, higher = more signal, called active from +8 up or from −8 down.
A short description of experiment [14]: CREB reporter modulators under forskolin, primary screen, cell-based, PC12, CRE-LacZ reporter, forskolin-stimulated (AID 1146).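 Note: PC12 cells with 6xCRE LacZ reporter stimulated by forskolin 10 µM; beta-galactosidase reporter signal reflecting CREB driven transcription.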 The note with it: luminescence, 4.5 h, higher = more signal, called active from +8 up or from −8 down.
Experiment [15] addresses Streptavidin (Streptomyces avidinii) (UniProt P22629). As to the kind of experiment: streptavidin binders on small-molecule microarray, primary screen, artefact control for SMM compound annotation, biophysical, 635/667 nm fluorescence (AID 1147).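 Note: signal reflects streptavidin binding to arrayed compounds as a control protein.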 The note with it: streptavidin binding, higher = more signal.
Experiment [16] can be described thus: small-molecule binders of probe aInhba, primary screen, biochemical, small-molecule microarray, 635/667 nm fluorescence (AID 1148).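 Note: score merges 667nm spot fluorescence with signal-to-noise for antibody binding to printed compounds.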 The note with it: higher = more signal.
The target of experiment [17] is Torsin-1A (Homo sapiens) (UniProt O14656). As to the kind of experiment: torsin A binders from cell lysate, primary screen, small-molecule microarray, wild-type, 635/667 nm (AID 1149). The note with it: COS7 hTOR1A-WT lysate, 635 nm fluorescence, higher = more signal.
Chain of Torsin-1A (Homo sapiens) (O14656 whole entry, looked up): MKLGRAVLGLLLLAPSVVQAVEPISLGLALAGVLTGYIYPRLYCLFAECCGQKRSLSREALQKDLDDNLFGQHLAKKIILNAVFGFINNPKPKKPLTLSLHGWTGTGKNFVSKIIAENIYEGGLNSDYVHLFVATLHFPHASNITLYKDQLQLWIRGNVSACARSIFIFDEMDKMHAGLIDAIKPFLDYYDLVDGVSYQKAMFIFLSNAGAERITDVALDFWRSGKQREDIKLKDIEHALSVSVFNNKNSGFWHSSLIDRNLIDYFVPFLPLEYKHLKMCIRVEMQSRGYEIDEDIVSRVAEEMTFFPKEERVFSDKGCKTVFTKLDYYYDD
Experiment [18] shares this target. Nature of the experiment: small-molecule binders of mutant TOR1A in lysate, primary screen, cell lysate, small-molecule microarray, COS7 lysate, 635/667 nm fluorescence (AID 1150).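 Note: score pools 667 nm emission and signal to noise measuring lysate protein binding.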 The note with it: COS7 hTOR1A mutant lysate, 635 nm fluorescence, higher = more signal.
In experiment [19] the test system is Sonic hedgehog protein (Shh). Nature of the experiment: small-molecule binders of Shh protein, primary screen, biochemical, small-molecule microarray, 635/667 nm fluorescence (AID 1151).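 Note: Shh protein binding to compounds spotted on small-molecule microarray slides; score combines spot fluorescence intensity with signal-to-noise across triplicate slides.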 The note with it: small-molecule microarray binding, 635 nm fluorescence; higher = more signal.

Chain of Luciferin 4-monooxygenase (Photinus pyralis) (P08659 whole entry, looked up): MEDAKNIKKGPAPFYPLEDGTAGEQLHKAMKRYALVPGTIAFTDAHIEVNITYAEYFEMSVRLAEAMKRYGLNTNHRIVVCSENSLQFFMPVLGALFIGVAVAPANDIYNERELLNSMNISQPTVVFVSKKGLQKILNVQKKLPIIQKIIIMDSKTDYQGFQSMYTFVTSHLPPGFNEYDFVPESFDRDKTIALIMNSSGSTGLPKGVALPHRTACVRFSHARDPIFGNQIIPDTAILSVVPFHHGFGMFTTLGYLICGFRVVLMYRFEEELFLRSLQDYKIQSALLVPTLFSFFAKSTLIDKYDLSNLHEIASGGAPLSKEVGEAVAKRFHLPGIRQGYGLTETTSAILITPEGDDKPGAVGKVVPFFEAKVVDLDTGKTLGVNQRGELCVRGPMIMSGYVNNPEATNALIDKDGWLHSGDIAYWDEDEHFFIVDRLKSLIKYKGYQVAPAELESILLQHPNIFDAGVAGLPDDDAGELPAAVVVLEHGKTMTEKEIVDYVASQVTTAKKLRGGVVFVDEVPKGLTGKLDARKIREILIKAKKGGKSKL
Chain of Streptavidin (Streptomyces avidinii) (P22629 whole entry, looked up): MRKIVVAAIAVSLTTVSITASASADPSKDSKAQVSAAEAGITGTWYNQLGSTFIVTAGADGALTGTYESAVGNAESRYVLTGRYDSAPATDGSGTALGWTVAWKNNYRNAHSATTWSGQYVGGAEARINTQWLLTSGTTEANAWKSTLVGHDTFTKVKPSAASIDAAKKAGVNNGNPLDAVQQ

`Cc1ccc(S[C@]2(C(=O)NCC(F)(F)F)CC(=O)N(C(C)C)[C@@H]2c2ccc(CO)cc2I)cc1`: the composite z-score was -1.45 in experiment [1]; -0.68 in experiment [2]; -0.188 in experiment [3]; -1.11 in [4]; -0.366 in [5]; 0.0888 in experiment [6]. Moreover, the composite z-score with Lefty1 is -1.13; in [8] it was -0.86; in experiment [10], 0.0446; in experiment [15], -0.563; in experiment [16], -0.128; in the experiment with Torsin-1A (Homo sapiens) [17], -0.846. For the same molecule, the composite z-score with Torsin-1A (Homo sapiens) [18] is -0.474; in experiment [19], -0.594. The z-score is 0.758 in [7]; -1.01 (inactive) in experiment [9]; -1.53 (inactive) in experiment [11]; 0.111 (inactive) in [12]; 0.118 (inactive) in [13]; 0.725 (inactive) in experiment [14].
As to `COCCOC(=O)N1C(=O)[C@@]2(c3cc(C#CCCO)ccc31)[C@H](c1ccc(OCCO)cc1)N1[C@H](c3ccccc3)[C@H](c3ccccc3)OC(=O)[C@H]1[C@@H]2C(=O)N1CCN(c2ncccn2)CC1`, the composite z-score came to 1.05 in experiment [1]; 1.18 in experiment [2]; 0.307 in experiment [3]; 0.756 in [4]; 1.3 in [5]; 1.32 in [6]. Moreover, the composite z-score with Lefty1 was 1.37; in [8] it was 0.624; in [10], -0.0738; in experiment [15], 0.782; in [16] it was 0.0947; with Torsin-1A (Homo sapiens) [17], 0.546. Also, the composite z-score with Torsin-1A (Homo sapiens) [18] was 0.28; in experiment [19], 1.43. Besides, the z-score in [7] was -1.04; in experiment [9], -0.836 (inactive); in experiment [11], -0.361 (inactive); in experiment [12] it was 0.97 (inactive); in experiment [13], 0.334 (inactive); in experiment [14], 0.653 (inactive).
As to `COC(=O)[C@@]1(Cc2ccc(F)cc2)[C@H]2c3cc(C(=O)N(C)C)n(Cc4ccc(S(C)(=O)=O)cc4)c3C[C@H]2CN1C(=O)c1ccccc1`, the composite z-score in experiment [1] turned out to be 0.904; in [2], 0.941; in experiment [3] it was 1.16; in experiment [4], 1.01; in experiment [5], 0.158; in experiment [6], 0.0722. Moreover, the composite z-score is -0.224 in the experiment with Lefty1; 0.766 in [8]; 0.0577 in experiment [10]; 1.02 in [15]; 0.266 in experiment [16]; 0.33 with Torsin-1A (Homo sapiens) [17]. Besides, the figures for the composite z-score (in the experiment with Torsin-1A (Homo sapiens) [18]; in experiment [19]) were 0.0685 and -0.447, respectively. The z-score in [7] is 0.521; in experiment [9], 0.202 (inactive); in experiment [11], -0.845 (inactive); in experiment [12], -0.65 (inactive); in [13] it was 0.766 (inactive); in [14] it was -0.428 (inactive).
With `O=C1OCCC/C=C\[C@H]2OC34C=CCN(c5ccc6ccccc6c5)C(=O)[C@H]3N(CCCCCCO)C(=O)[C@@H]4C12` (stereo not given in full), the composite z-score is 1.79 in experiment [1]; 0.124 in experiment [2]; -0.29 in experiment [3]; -1.74 in [4]; -0.179 in experiment [5]; -0.943 in experiment [6]. Further, the composite z-score was -0.159 in the experiment on Lefty1; -0.0279 in [8]; -0.694 in experiment [10]; -1.1 in experiment [15]; -0.128 in [16]; -1.12 with Torsin-1A (Homo sapiens) [17]. Besides, the composite z-score in the experiment with Torsin-1A (Homo sapiens) [18] was -1.2; in experiment [19], -0.0305. Also, the z-score in experiment [7] is 1.74; in [9], -1.47 (inactive); in experiment [11] it was 0.117 (inactive); in experiment [12] it was -1.7 (inactive); in [13], 0.61 (inactive); in experiment [14] it was -0.677 (inactive).
With `CC1CC/C=C\[C@H]2OC34C=CCN(Cn5nnc6ccccc65)C(=O)[C@H]3N(C(CO)C(C)C)C(=O)[C@@H]4C2C(=O)O1` (stereo not given in full), the composite z-score in experiment [1] was 1.63; in experiment [2], 0.19; in experiment [3], 0.0406; in experiment [4] it was 0.422; in experiment [5], -0.311; in experiment [6], -0.464. Besides, the composite z-score is -0.2 in the experiment on Lefty1; 1.09 in [8]; -0.347 in [10]; -0.24 in experiment [15]; -0.159 in experiment [16]; -1.45 in the experiment with Torsin-1A (Homo sapiens) [17]. Also, the composite z-score was -1.12 with Torsin-1A (Homo sapiens) [18] and 0.627 in experiment [19]. Besides, the z-score in experiment [7] was -0.408; in [9], 0.178 (inactive); in [11], 0.154 (inactive); in experiment [12], -0.246 (inactive); in [13] it was -1.03 (inactive); in experiment [14] it was -1.05 (inactive).
